From PubChem BioAssay come the findings set out here.

The test system of assay [1] is Wnt5a (protein binding on small-molecule microarray). Nature of the assay: Wnt5a binders on small-molecule microarray, primary screen, biophysical, 635/667 nm fluorescence (AID 1142).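 Further: fluorescence read at 667 nm with signal to noise per printed feature.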 To be noted: 635 nm fluorescence, higher = more signal.
Assay [2] in a line: cell viability in Huh7 cells, primary screen, cytotoxicity control for HCV replication inhibitor project, CellTiter-Glo luminescence, basal, 48 h (AID 1143).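 Further: Huh7 hepatoma cells carrying a hepatitis C replication reporter with no stimulus; test concentration not given here.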 To be noted: Huh7 HCV replicon, higher = more signal, called active from +8 up or from −8 down. In general terms: Cellular ATP, detected with luciferase, serves as a proxy for viable cell number.
A short description of assay [3]: CREB reporter modulators without forskolin, primary screen, cell-based, PC12, CRE-LacZ reporter, unstimulated (AID 1145). To be noted: no forskolin, luminescence, 4.5 h, higher = more signal, called active from +8 up or from −8 down.
Assay [4] can be described thus: CREB reporter modulators under forskolin, primary screen, cell-based, PC12, CRE-LacZ reporter, forskolin-stimulated (AID 1146).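 Further: PC12 cells with 6xCRE LacZ reporter stimulated by forskolin 10 µM; beta-galactosidase reporter signal reflecting CREB driven transcription.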 As to conditions: luminescence, 4.5 h, higher = more signal, called active from +8 up or from −8 down.
The target of assay [5] is Streptavidin (Streptomyces avidinii) (UniProt P22629). Nature of the assay: streptavidin binders on small-molecule microarray, primary screen, artefact control for SMM compound annotation, biophysical, 635/667 nm fluorescence (AID 1147).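 Further: signal reflects streptavidin binding to arrayed compounds as a control protein.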 As to conditions: streptavidin binding, higher = more signal.
Assay [6] in a line: small-molecule binders of probe aInhba, primary screen, biochemical, small-molecule microarray, 635/667 nm fluorescence (AID 1148).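 Further: score merges 667nm spot fluorescence with signal-to-noise for antibody binding to printed compounds.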 To be noted: higher = more signal.
Assay [7] has as its target Torsin-1A (Homo sapiens) (UniProt O14656). Nature of the assay: torsin A binders from cell lysate, primary screen, small-molecule microarray, wild-type, 635/667 nm (AID 1149). To be noted: COS7 hTOR1A-WT lysate, 635 nm fluorescence, higher = more signal.
For assay [8] the target is unchanged. The assay can be described thus: small-molecule binders of mutant TOR1A in lysate, primary screen, cell lysate, small-molecule microarray, COS7 lysate, 635/667 nm fluorescence (AID 1150).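 Further: score pools 667 nm emission and signal to noise measuring lysate protein binding.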 To be noted: COS7 hTOR1A mutant lysate, 635 nm fluorescence, higher = more signal.
In assay [9] the test system is Sonic hedgehog protein (Shh). Nature of the assay: small-molecule binders of Shh protein, primary screen, biochemical, small-molecule microarray, 635/667 nm fluorescence (AID 1151).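 Further: Shh protein binding to compounds spotted on small-molecule microarray slides; score combines spot fluorescence intensity with signal-to-noise across triplicate slides.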 As to conditions: small-molecule microarray binding, 635 nm fluorescence; higher = more signal.

Molecules are shown by their SMILES. Activity calls are given as the source filed them.

Sequence of Torsin-1A (Homo sapiens) (O14656 whole entry, looked up): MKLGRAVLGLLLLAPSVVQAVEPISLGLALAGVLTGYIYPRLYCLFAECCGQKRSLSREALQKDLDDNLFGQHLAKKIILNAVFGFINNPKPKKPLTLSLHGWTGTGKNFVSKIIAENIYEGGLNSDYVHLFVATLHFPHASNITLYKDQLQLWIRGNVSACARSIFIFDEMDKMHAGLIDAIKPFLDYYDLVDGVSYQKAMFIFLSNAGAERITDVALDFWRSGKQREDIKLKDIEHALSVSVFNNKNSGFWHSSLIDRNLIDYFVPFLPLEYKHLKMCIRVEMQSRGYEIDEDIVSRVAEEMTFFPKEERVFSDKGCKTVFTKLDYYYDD
Sequence of Streptavidin (Streptomyces avidinii) (P22629 whole entry, looked up): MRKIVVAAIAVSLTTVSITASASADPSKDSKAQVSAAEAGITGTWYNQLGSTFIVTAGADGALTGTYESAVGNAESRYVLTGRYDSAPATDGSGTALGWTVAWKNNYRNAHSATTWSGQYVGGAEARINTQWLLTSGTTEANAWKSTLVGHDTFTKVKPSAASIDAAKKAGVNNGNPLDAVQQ

For `COCCCNC(=O)[C@@]1(Sc2ccc(C)cc2)CC(=O)N(Cc2cc(C(F)(F)F)cc(C(F)(F)F)c2)[C@@H]1c1ccc(CO)cc1I`, the composite z-score is -0.265 in assay [1]; -0.713 in assay [5]; -0.123 in [6]; -0.083 in the assay with Torsin-1A (Homo sapiens) [7]; -0.693 with Torsin-1A (Homo sapiens) [8]; -0.612 in [9]. Besides, the z-score in assay [2] was -1.47 (inactive); in assay [3], 1.01 (inactive); in assay [4] it was 0.264 (inactive).
In the case of `COC(=O)C1=CC(c2ccc(CO)cc2)=CC(C2CC2)N(Cc2sc3ccccc3c2Cl)C=C1C(=O)OC` (stereo not given), the composite z-score in assay [1] stood at 0.213; in assay [5], 2.25; in assay [6], 0.23; with Torsin-1A (Homo sapiens) [7], 0.454; with Torsin-1A (Homo sapiens) [8], 1.45; in [9], 0.313. For the same compound, the values for the z-score in [2], in assay [3] and in assay [4] were -5.35 (inactive), 0.272 (inactive) and -1.57 (inactive), respectively.
Turning to `CO[C@]12C=C(Br)[C@@H](C[C@@H]1c1ccccc1)[C@@]1(CO1)C2=O`, the composite z-score in [1] was -0.002; in [5] it was 0.4; in assay [6] it was -0.0221; in the assay with Torsin-1A (Homo sapiens) [7], 0.271; in the assay with Torsin-1A (Homo sapiens) [8] it was 0.309; in assay [9], 0.522. In addition, the z-score in assay [2] is -1.7 (inactive); in [3], -0.323 (inactive); in assay [4], 2 (inactive).
For the compound `COc1ccc([Si](C)(C)[C@H]2[C@H](CCO)O[C@@]3(C(=O)N(Cc4ccc(N5CCCCC5=O)cc4)c4ccccc43)[C@@H]2C)cc1`, the composite z-score in assay [1] is -0.0939; in [5] it was -0.0077; in assay [6] it was -0.128; with Torsin-1A (Homo sapiens) [7] it was 0.446; with Torsin-1A (Homo sapiens) [8], 0.62; in assay [9], 1.58. The values for the z-score in [2], in assay [3] and in assay [4] were -3.56 (inactive), 1.98 (inactive) and -2.57 (inactive), respectively.
With `CO[C@H]1COC(=O)[C@H](CCSC)NC(=O)CC=C[C@@H](C)COC(=O)[C@@H](OCc2ccccc2)C=C[C@@H]1C`, the composite z-score in assay [1] is 0.156; in assay [5], -0.154; in assay [6] it was -0.0762; with Torsin-1A (Homo sapiens) [7], 2.88; with Torsin-1A (Homo sapiens) [8], 2.85; in [9], 1.93. Further, the values for the z-score in [2], in assay [3] and in assay [4] were 0.111 (inactive), -0.0223 (inactive) and -0.48 (inactive), respectively.
Consider `Cc1ccc(S[C@]2(C(=O)NCCN3CCOCC3)CC(=O)N(C3Cc4ccccc4C3)[C@@H]2c2ccc(CO)cc2I)cc1`, for which the composite z-score in [1] was -0.149; in assay [5], -0.658; in assay [6], 0.0756; with Torsin-1A (Homo sapiens) [7], -0.434; with Torsin-1A (Homo sapiens) [8] it was -0.131; in assay [9] it was -0.678. The values for the z-score in assay [2], in assay [3] and in [4] were -2.98 (inactive), 0.531 (inactive) and 0.174 (inactive), respectively.
On to `C=CCc1cccc([C@@H]2[C@@H](C)CC[C@H]3C(=O)N4[C@H](c5cccc(CC=C)c5)[C@@H](C)CC[C@H]4C(=O)N23)c1`, for which the composite z-score in [1] worked out at 0.205; in assay [5], 0.898; in assay [6], 0.0968; with Torsin-1A (Homo sapiens) [7] it was 0.392; in the assay with Torsin-1A (Homo sapiens) [8], 0.203; in assay [9], 0.946. In addition, the z-score in assay [2] was -3.75 (inactive); in assay [3] it was 3.64 (inactive); in [4] it was -0.353 (inactive).
As for `C=CC[C@]1(C(N)=O)N=C(c2ccc(OCCCO)cc2)O[C@H]1c1ccccc1CN=[N+]=[N-]`, the composite z-score in assay [1] was 0.151; in [5] it was 1.42; in [6], -0.0093; in the assay with Torsin-1A (Homo sapiens) [7], 1.69; with Torsin-1A (Homo sapiens) [8], 0.96; in assay [9] it was -0.373. The z-score in assay [2] is -4.28 (inactive); in assay [3], 1.54 (inactive); in assay [4], -1.31 (inactive).
As to `C[C@H]1NC(=O)[C@@H](C)NC(=O)[C@@]23C(=O)N[C@@H](Cc4ccccc4)C2[C@H](C)[C@@]2(C)O[C@H]2C3/C=C/C/C=C\CNC1=O` (stereo not given in full), the composite z-score in assay [1] is 0.0845; in [5] it was -0.594; in assay [6], -0.128; in the assay with Torsin-1A (Homo sapiens) [7], 0.153; with Torsin-1A (Homo sapiens) [8], -0.354; in [9], 0.651. Moreover, the z-score is -0.333 (inactive) in assay [2], 3.4 (inactive) in assay [3] and -1.32 (inactive) in assay [4].
As to `C=CCNC(=O)[C@H]1[C@@H]2C(=O)O[C@@H](c3ccccc3)[C@@H](c3ccccc3)N2[C@@H](c2ccccc2OCCO)[C@]12C(=O)N(C(=O)OCCOC)c1ccc(C#CCC(C(=O)OC)C(=O)OC)cc12`, the composite z-score was 0.302 in assay [1]; -0.204 in [5]; 0.225 in assay [6]; 0.825 with Torsin-1A (Homo sapiens) [7]; 0.946 with Torsin-1A (Homo sapiens) [8]; 1.81 in assay [9]. Also, the z-score is -3.84 (inactive) in assay [2], 0.775 (inactive) in assay [3] and 0.105 (inactive) in [4].
On to `Cc1ccc(N2C(=O)c3ccccc3[C@](C)(C(=O)O)[C@@H]2c2ccc(CO)cc2)nc1`, for which the composite z-score is -0.56 in assay [1]; -0.519 in assay [5]; -0.267 in assay [6]; 1.11 with Torsin-1A (Homo sapiens) [7]; -0.144 in the assay with Torsin-1A (Homo sapiens) [8]; -0.751 in [9]. Besides, the z-score was -0.718 (inactive) in [2], -0.852 (inactive) in assay [3] and -0.942 (inactive) in assay [4].
On to `CCCCCCc1nc(C2CC2)c(C)c2c1[Si](C(C)C)(C(C)C)OC2`, for which the composite z-score was -0.0534 in assay [1]; -0.0332 in [5]; -0.0494 in assay [6]; 0.277 in the assay with Torsin-1A (Homo sapiens) [7]; 0.305 with Torsin-1A (Homo sapiens) [8]; 0.0027 in assay [9]. The z-score in assay [2] is -5.02 (inactive); in assay [3] it was 0.236 (inactive); in [4] it was -0.75 (inactive).
For `C[C@@H]1CC[C@H]2C(=O)N3[C@@H](CC[C@@H](C)[C@@H]3c3cccc(N4CCOCC4)c3)C(=O)N2[C@H]1c1cccc(N2CCOCC2)c1`, the composite z-score in assay [1] was -0.0915; in assay [5], 0.766; in [6], -0.278; with Torsin-1A (Homo sapiens) [7], 1.38; with Torsin-1A (Homo sapiens) [8] it was 0.312; in [9] it was 0.106. Further, the values for the z-score in assay [2], in assay [3] and in assay [4] were -0.334 (inactive), 9.59 (active) and -0.84 (inactive), respectively.
Consider `CC(C)[Si]1(C(C)C)OCc2cc(C3CC3)nc(-c3ccccc3)c21`, for which the composite z-score is -0.125 in assay [1]; -0.0842 in assay [5]; -0.108 in assay [6]; 0.188 in the assay with Torsin-1A (Homo sapiens) [7]; 0.127 in the assay with Torsin-1A (Homo sapiens) [8]; 0.545 in assay [9]. Moreover, the z-score in assay [2] is -1.63 (inactive); in assay [3] it was 0.339 (inactive); in assay [4], -1.08 (inactive).
As for `C=CCNC(=O)[C@H]1[C@@H]2C(=O)O[C@@H](c3ccccc3)[C@@H](c3ccccc3)N2[C@@H](c2ccccc2OCCO)[C@]12C(=O)N(C(=O)OCCOC)c1ccc(C#CCNC(N)=O)cc12`, the composite z-score was -0.0103 in assay [1]; 0.98 in assay [5]; 0.026 in assay [6]; 0.661 in the assay with Torsin-1A (Homo sapiens) [7]; 0.296 in the assay with Torsin-1A (Homo sapiens) [8]; 0.633 in assay [9]. For the same compound, the z-score in assay [2] was -1.76 (inactive); in [3], -0.471 (inactive); in assay [4], 0.948 (inactive).
